# Results from the supplement of paper PMC3334620.
# The full ranking holds about 33,000 sequences; the median of “E-score (-0.5 to 0.5)” is about -0.053, and the highest 2% start at about 0.37. The entries come from a sample that favours the highest values as a whole.
# Target: Hap1 (UniProt P0CE41)
# Assay: PBM E-score (8-mer binding enrichment) (E-score (-0.5 to 0.5)); higher = stronger / more preferred TF binding
# Conditions: protein concentration: 200 nM; construct: GST-DNA-binding domain
# Experimental: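 Universal 'all 10-mer' protein binding microarrays (Agilent AMADID 015681) probed with GST-tagged S. cerevisiae TFs (full-length or DBD) made by in vitro transcription/translation (PURExpress), about 100-200 nM. Bound TF was detected with fluorescent anti-GST. Each ungapped 8-mer (which stands for itself and its reverse complement) is scored by the PBM enrichment score (E-score), a modified Wilcoxon-Mann-Whitney statistic from -0.5 to +0.5, computed with the Universal PBM Analysis Suite. Scale: above 0.35 generally sequence-specific binding.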
# Chain of UniProt P0CE41 (P0CE41 whole entry): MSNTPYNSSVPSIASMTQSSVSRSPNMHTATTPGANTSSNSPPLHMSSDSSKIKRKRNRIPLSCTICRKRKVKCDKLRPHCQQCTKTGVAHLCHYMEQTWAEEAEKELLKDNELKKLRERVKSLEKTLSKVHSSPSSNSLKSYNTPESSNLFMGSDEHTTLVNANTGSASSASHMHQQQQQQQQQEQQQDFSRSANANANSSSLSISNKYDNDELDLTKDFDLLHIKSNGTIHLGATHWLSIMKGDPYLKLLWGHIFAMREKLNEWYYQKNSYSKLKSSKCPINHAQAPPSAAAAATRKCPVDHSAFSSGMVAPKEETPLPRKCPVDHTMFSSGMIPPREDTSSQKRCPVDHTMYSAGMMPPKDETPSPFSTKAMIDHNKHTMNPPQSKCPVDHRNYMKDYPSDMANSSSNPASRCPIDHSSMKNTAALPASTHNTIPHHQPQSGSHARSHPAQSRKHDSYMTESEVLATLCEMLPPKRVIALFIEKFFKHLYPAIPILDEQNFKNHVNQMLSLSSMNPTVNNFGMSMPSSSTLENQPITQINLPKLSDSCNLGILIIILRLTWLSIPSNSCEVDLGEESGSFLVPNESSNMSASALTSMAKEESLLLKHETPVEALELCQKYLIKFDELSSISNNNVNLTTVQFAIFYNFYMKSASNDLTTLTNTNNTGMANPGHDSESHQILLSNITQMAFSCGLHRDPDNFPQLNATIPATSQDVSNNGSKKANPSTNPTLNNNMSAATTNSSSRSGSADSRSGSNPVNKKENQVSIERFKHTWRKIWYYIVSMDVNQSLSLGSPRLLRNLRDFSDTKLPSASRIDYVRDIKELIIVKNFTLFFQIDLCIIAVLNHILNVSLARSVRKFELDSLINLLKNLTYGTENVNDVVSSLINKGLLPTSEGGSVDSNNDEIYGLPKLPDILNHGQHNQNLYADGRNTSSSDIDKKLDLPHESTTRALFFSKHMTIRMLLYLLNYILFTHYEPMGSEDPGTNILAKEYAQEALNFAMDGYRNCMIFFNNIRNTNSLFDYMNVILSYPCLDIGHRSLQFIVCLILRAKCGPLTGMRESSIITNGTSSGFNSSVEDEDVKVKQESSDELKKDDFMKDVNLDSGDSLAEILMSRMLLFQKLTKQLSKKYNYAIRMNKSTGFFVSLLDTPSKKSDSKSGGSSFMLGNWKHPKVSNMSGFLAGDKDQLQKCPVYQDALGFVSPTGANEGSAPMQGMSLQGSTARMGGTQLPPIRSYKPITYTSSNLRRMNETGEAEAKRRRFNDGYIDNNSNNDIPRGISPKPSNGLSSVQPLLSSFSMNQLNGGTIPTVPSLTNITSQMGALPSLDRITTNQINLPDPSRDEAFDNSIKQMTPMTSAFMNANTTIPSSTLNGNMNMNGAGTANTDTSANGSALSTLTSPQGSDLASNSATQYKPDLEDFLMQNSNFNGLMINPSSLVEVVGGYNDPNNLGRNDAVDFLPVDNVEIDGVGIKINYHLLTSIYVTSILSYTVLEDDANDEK
row,Sequence,PBM E-score
1,CCAGCGTC,0.0197
2,AAGCCGGG,0.238
3,GACCGACA,0.359
4,AGTTCCTG,-0.178
5,TTCGGAAA,0.389
6,CCCCGGCG,0.309
7,ATCTGCGC,0.00257
8,ACCGACCG,0.314
9,TCCTGCCA,-0.12
10,ATGTGGAC,-0.149
11,CCCCGATC,0.35
12,ACTAGACA,-0.0952
13,ACACCGGC,0.341
14,CCCGAAAC,0.208
15,ACCGGACC,0.397
16,TATCCTGA,-0.0806
17,GAGCGCAA,-0.175
18,AGGCGGAG,0.175
19,ATGGCCGG,0.315
20,TGATTTAA,0.0921
21,ACGGGAAC,0.101
22,ACGATTTC,0.0291

row,Sequence,PBM E-score
1,ATATCCGG,0.452
2,CGCCGGGC,0.332
3,GCCGTTAA,0.346
4,GCGGGCGA,0.296
5,GGTTTTAA,0.334
6,AGTAAAGC,-0.00459
7,CGATTTTC,0.147
8,AGCCGAGA,0.267
9,CTTGCTCA,-0.129
10,AGAAAAAG,-0.0187
11,GAGTCGCC,-0.0011
12,CGGGCTTC,0.307
13,ACCCGGGC,0.368
14,CGGAACTA,0.436
15,CCCTCCGG,0.331
16,CCGATCCA,0.269
17,CATTCCGG,0.322
18,CTTCGGGC,0.208
19,CACTCCGA,0.212
20,GTTCCGCA,0.209
21,GGAGTATA,0.206
22,AAATCGGG,0.246

row,Sequence,PBM E-score
1,ATGCCGGG,0.217
2,ACTGATAG,-0.267
3,CGGCCGTA,0.417
4,ATGGGTGA,-0.0877
5,ACTACGCC,-0.098
6,AAGCCGAC,0.298
7,AAACCCGA,0.439
8,CCGCCTCC,0.0265
9,CATCTATC,-0.00973
10,CCCACCGC,0.153
11,CCCAGGCG,-0.125
12,CGGAGATA,0.495
13,CGGAAAAC,0.346
14,AGCTACTG,-0.00261
15,TGGGACCA,-0.19
16,ATATCGTG,-0.0299
17,CGAGCGGC,0.238
18,GAGTGTCA,-0.145
19,GCCGGACC,0.341
20,CGCCATAA,-0.0284
21,CCGGAGGA,0.432
22,TATTCCGA,0.357

row,Sequence,PBM E-score
1,CGTTCCAG,-0.157
2,TACTCCGA,0.375
3,ATGCCCCG,0.282
4,AGCCAGCA,-0.268
5,CTTCGGAC,0.406
6,CGCGATAG,0.2
7,CAGTTTGG,-0.204
8,TACCCCGA,0.398
9,AAGTCCAT,-0.00211
10,TGCTAGAA,-0.118
11,CGTGCGAC,-0.0831
12,AGCCGGAG,0.404
13,CAACGGGC,0.153
14,CGGACGTA,0.443
15,ATAACCGA,0.386
16,CTGCACTA,0.0173
17,GAGCCGCA,-0.0121
18,GGGAATAA,0.396
19,AAGACCGT,0.0453
20,ACGGATAG,0.11
